# Test results from PubChem BioAssay.
# “And” between values parts separate entries of the source, which are not always exact repeats. Equal values may be shown once. The source made the active and inactive calls.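 The calls were made as follows, unless noted: active = compounds killing one labelled cell type while sparing the other, by normalised counts and ratio limits, not self-fluorescent; inactive = the rest.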
# Key:
# [1] = biological target: 6-phosphogluconate dehydrogenase, decarboxylating (Homo sapiens) (UniProt P52209); assay: 6PGD enzyme inhibitors, primary screen, biochemical, human, recombinant enzyme, NADPH absorbance (AID 1159550;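 active = at least 20% inhibition of 6-phosphogluconate dehydrogenase activity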); details: recombinant 6PGD, NADPH absorbance 341 nm; at 10 µM; stronger effect = higher value
# Sequence of 6-phosphogluconate dehydrogenase, decarboxylating (Homo sapiens) (P52209 whole entry, looked up): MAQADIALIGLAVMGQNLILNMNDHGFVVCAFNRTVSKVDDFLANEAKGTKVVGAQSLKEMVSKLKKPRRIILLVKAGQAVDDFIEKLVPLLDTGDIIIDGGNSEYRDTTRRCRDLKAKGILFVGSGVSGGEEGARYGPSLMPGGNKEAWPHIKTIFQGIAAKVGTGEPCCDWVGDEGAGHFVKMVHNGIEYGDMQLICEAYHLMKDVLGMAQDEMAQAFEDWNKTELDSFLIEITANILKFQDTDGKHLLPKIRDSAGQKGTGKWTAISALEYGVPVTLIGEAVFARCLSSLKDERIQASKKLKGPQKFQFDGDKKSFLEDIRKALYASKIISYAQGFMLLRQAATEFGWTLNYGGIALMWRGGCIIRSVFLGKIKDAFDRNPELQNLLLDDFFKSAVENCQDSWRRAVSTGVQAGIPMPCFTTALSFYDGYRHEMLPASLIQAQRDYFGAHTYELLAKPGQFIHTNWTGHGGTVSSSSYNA
# [2] = differential killing of epithelial or mesenchymal cells, primary screen, imaging, PC-3E GFP, TEM4-18 mCherry, co-culture (AID 1345086); details: imaging cell counts, at 1 µM; for red/green cell ratio (normalised): actives lie on both sides, counts scaled to control wells, 1 = unselective;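 as to all read-outs here: cells exposed to compound for 72 h before imaging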;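 as to red/green cell ratio (normalised): normalised mesenchymal count divided by normalised epithelial count so high means epithelial killing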
# [3] = biological target: Mitogen-activated protein kinase 7 (Homo sapiens) (UniProt Q13164); assay: ERK5 transactivation activators in reporter cells, primary screen, cell-based, HTS (AID 1508626;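 active = luciferase signal above three times the same-plate solvent-only control wells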;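 also: luciferase driven by Gal4-ERK5 fusion binding five Gal4 sites before minimal TATA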); details: HeLa Gal4-ERK5 transactivation, 18 h, at 5 µM, stronger effect = higher value
# Sequence of Mitogen-activated protein kinase 7 (Homo sapiens) (Q13164 whole entry, looked up, the tested form may be a part): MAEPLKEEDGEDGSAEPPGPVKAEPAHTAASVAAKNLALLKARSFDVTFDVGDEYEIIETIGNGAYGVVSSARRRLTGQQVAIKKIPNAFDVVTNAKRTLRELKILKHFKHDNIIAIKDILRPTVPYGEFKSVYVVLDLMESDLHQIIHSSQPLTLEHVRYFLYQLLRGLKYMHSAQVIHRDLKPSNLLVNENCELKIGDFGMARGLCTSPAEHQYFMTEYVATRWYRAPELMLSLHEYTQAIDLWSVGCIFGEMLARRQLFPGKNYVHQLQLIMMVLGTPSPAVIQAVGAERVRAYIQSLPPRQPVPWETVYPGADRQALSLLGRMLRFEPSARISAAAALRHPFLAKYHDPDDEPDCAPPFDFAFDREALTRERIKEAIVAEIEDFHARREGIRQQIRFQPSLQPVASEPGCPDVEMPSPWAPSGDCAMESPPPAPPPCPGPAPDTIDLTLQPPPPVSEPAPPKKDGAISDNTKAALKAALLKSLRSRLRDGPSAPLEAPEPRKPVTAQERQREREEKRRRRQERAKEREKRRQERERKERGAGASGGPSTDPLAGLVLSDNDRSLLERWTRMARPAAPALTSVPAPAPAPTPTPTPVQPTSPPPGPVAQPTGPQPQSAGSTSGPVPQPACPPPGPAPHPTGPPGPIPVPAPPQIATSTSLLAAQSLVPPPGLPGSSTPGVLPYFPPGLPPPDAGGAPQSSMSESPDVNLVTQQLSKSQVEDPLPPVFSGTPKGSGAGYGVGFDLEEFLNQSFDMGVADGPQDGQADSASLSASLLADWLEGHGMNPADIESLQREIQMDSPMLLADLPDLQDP
# [4] = measured here: epithelial PC-3E GFP cell survival
# [5] = measured here: mesenchymal TEM4-18 mCherry cell survival
Structure (SMILES),inhibition [1],red/green cell ratio (normalised) [2],"normalised cell number [2, 4]","normalised cell number [2, 5]",luciferase signal [3]
C=CCSCC=C,-1.41% (inactive),1.04 (inactive),1.02,1.06,20 AU (inactive)
NC(C(=O)O)C(O)C(=O)O (stereo not given),17.7% (inactive),1.01 (inactive),1.05,1.06,260 AU (active)
C#CCCCCCCCCCCCC(O)CC(O)CO (stereo not given),6.35% (inactive),0.88 (inactive),0.94,0.82,52 AU (inactive)
CCCCC[C@H](CC(=O)O)C(=O)O,0.671% (inactive),0.96 (inactive),0.99,0.94,40 AU (inactive)
COC1(C)CCC2OC2(C)CCC2C1CC2(C)C (stereo not given),10.7% (inactive),1.21 (inactive),0.76,0.91,80 AU (inactive)
CC(C)=CCc1c2c(c3occ(-c4ccc(O)cc4)c(=O)c3c1O)C=CC(C)(C)O2,8.7% (inactive),1.02 (inactive),1.04,1.06,392 AU (active)
CCNC(=O)CC[C@H](N)C(=O)O,3.3% (inactive),0.97 (inactive),1.09,1.06,164 AU (inactive)
COC(=O)[C@@H]1OC(=O)C2OC23[C@@]1(C)CCC1[C@]2(C)C(C[C@@H](O)[C@]13C)C(C)(C)[C@H](OC(C)=O)C[C@@H]2OC(C)=O (stereo not given in full),-0.817% (inactive),0.93 (inactive),1.09,1.02,64 AU (inactive)
CC(=O)Oc1ccc(O)cc1,4.32% (inactive),1.07 (inactive) and 1.15 (inactive),1.01 and 1.05,1.08 and 1.21,88 AU (inactive)
COc1c(-c2coc3cc4c(cc3c2=O)CC(O)C(C)(C)O4)ccc2c1C=CC(C)(C)O2 (stereo not given),-4.11% (inactive),0.82 (inactive),1.08,0.88,24 AU (inactive)
CC(=O)O[C@@H]1CC2C(C)(CC[C@H](O)C2(C)C)C2CC[C@]3(C)C(=CC(=O)O[C@H]3c3ccoc3)C21C (stereo not given in full),0.669% (inactive),1.03 (inactive),1.07,1.1,16 AU (inactive)
C=C1C(=O)O[C@@H]2C[C@@]3(C)CCC[C@H](C)C3=C[C@H]12,8.8% (inactive),1.12 (inactive),0.81,0.9,84 AU (inactive)
COc1cc(C)c2c(c1C=O)Oc1c(c(C)c(O)c3c1C(O)OC3=O)OC2=O (stereo not given),-0.395% (inactive),0.74 (inactive),0.95,0.7,44 AU (inactive)
C=C[C@@](C)(O)CCC1C(=C)C[C@H](O)C2C(C)(C)CCCC12C (stereo not given in full),15.2% (inactive),0.87 (inactive),1.07,0.93,64 AU (inactive)
NCCC(=O)N[C@@H](Cc1cnc[nH]1)C(=O)O,-1.18% (inactive),1.1 (inactive),0.93,1.03,100 AU (inactive)
COc1ccc2c(c1)OCc1c-2oc2cc(OC)ccc12,2.98% (inactive),0.82 (inactive),1.14,0.93,96 AU (inactive)

Structure (SMILES),inhibition [1],red/green cell ratio (normalised) [2],"normalised cell number [2, 4]","normalised cell number [2, 5]",luciferase signal [3]
OC[C@@H](O)[C@@H](O[C@@H]1O[C@H](CO)[C@@H](O)[C@H](O)[C@H]1O)[C@H](O)[C@@H](O)CO,10.6% (inactive),0.88 (inactive),1.03,0.9,208 AU (inactive)
Cc1cc(O)c(C=O)c(O)c1C(=O)O,15% (inactive),0.84 (inactive),1.14,0.95,120 AU (inactive)
COc1cc(O)cc(OC)c1OC,-0.756% (inactive),1.04 (inactive),1.01,1.04,20 AU (inactive)
Cc1cc(=O)oc2cc(O)c(O)cc12,8.55% (inactive),0.79 (inactive),1.15,0.91,60 AU (inactive)
CC(C)=CCc1c(O)cc2oc(C)cc(=O)c2c1O,8.51% (inactive),0.93 (inactive),1.18,1.1,52 AU (inactive)
COc1ccc(-c2coc3cc(O)ccc3c2=O)c(O)c1O,9.58% (inactive),0.97 (inactive),0.83,0.8,16 AU (inactive)
COc1c2ccoc2c(OC)c2oc(=O)ccc12,6.1% (inactive),1.06 (inactive),1.03,1.09,432 AU (active)
COc1ccc2c(c1)OC[C@@H](Cc1ccc(OC)c(OC)c1)[C@H]2O,15.8% (inactive),1.09 (inactive),0.98,1.07,76 AU (inactive)
C=C1C2CC[C@@]3(C)[C@H](c4ccoc4)OC(=O)C[C@]13O[C@H]1CC(O)C(C)(C)C(CC(=O)OC)[C@@]21C (stereo not given in full),24.1% (active),1.02 (inactive),0.98,1,16 AU (inactive)
C=CC(C)(O)CC/C=C(\C)CCC=C(C)C (stereo not given),-3.52% (inactive),1.02 (inactive),0.95,0.98,68 AU (inactive)
CC(CCC(=O)O)[C@H]1CCC2C3CC[C@@H]4CC(=O)CC[C@]4(C)C3C=C[C@@]21C (stereo not given in full),12.1% (inactive),0.9 (inactive),1,0.9,28 AU (inactive)
Oc1ccc([C@H]2Oc3cc(O)cc(O)c3C[C@H]2O)cc1,2.29% (inactive),0.95 (inactive),0.99,0.94,140 AU (inactive)
COc1cc(C(C)=O)cc(OC)c1O,-40.3% (inactive),1.05 (inactive),0.87,0.91,64 AU (inactive)
CCOC(=O)c1c(C)cc(O)cc1O,0.669% (inactive),0.99 (inactive),0.99,0.99,72 AU (inactive)
O=C(O)CCCCCCCCCCCCC1C=CCC1 (stereo not given),-14% (inactive),1 (inactive),1.02,1.02,20 AU (inactive)
COc1ccc2c(c1)OCC(Cc1ccc(OC)c(O)c1)C2=O (stereo not given),13.3% (inactive),0.88 (inactive),0.74,0.65,52 AU (inactive)
